# Laboratory results taken from PubChem BioAssay (Tox21).
# A number with no mark means an inactive call. Records with an inconclusive call do not appear. Entries that show only a call come without a potency. The source made the active and inactive calls. The call rests on the fitted dose curve; in most records, active means well fitted curve in the direction sought with a large enough effect in the repeat runs; inconclusive means weak or mixed curves; inactive means no such curve, though single readings can be large; an effect the other way counts as inactive or inconclusive.
# Key:
# [1] = A CellTox Green Cytotoxicity Assay to monitor cytotoxicity in HEK293 cells - 24 hour (AID 1224875); conditions: CellTox Green fluorescence; series mostly up to 76.8 µM; further: nearly all actives have a fitted effect of over 45% in size
# Outline: (§1)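 Read-out: fluorescence of a cell-impermeant cyanine dye staining DNA of dead cells, proportional to cytotoxicity. HEK293, 600 cells/well with reagent, compound (23 nL DMSO) added after 5 h; reads at 0, 8, 16, 24, 32, 40 h.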
# [2] = A CellTox Green Cytotoxicity Assay to monitor cytotoxicity in HepG2 cells - 16 hour (AID 1224876); conditions: CellTox Green fluorescence; series mostly up to 76.8 µM; further: nearly all actives have a fitted effect of over 45% in size
# Outline: (§2)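 HepG2, 600 cells/well premixed w/ CellTox Green; 5 h settle, 37 C/5% CO2; pintool cpd add (DMSO); 37 C, 40 h; fluorescence read at 0, 8, 16, 24, 32, 40 h.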
# [3] = qHTS RealTime-Glo MT Cell Viability Assay in HepG2 cells - 32 hour (AID 1224877); conditions: RealTime-Glo luminescence; series mostly up to 76.8 µM; further: nearly all actives have a fitted effect of over 55% in size
# Outline: (§3)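 Viability was tracked continuously by NanoLuc luminescence from prosubstrate reduced by living HepG2 cells, at successive time points over 40 h of compound exposure. Cells with reagent were preincubated 5 h at 37 °C before compound addition.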
# [4] = A CellTox Green Cytotoxicity Assay to monitor cytotoxicity in HepG2 cells - 24 hour (AID 1224878); conditions: CellTox Green fluorescence; series mostly up to 76.8 µM; further: nearly all actives have a fitted effect of over 45% in size
# Outline: as §2
# [5] = A CellTox Green Cytotoxicity Assay to monitor cytotoxicity in HepG2 cells - 40 hour (AID 1224879); conditions: CellTox Green fluorescence; series mostly up to 76.8 µM; further: nearly all actives have a fitted effect of over 40% in size
# Outline: as §2
# [6] = A CellTox Green Cytotoxicity Assay to monitor cytotoxicity in HEK293 cells - 32 hour (AID 1224881); conditions: CellTox Green fluorescence; series mostly up to 76.8 µM; further: nearly all actives have a fitted effect of over 40% in size
# Outline: as §1
# [7] = A CellTox Green Cytotoxicity Assay to monitor cytotoxicity in HepG2 cells - 0 hour (AID 1224882); conditions: CellTox Green fluorescence; series mostly up to 76.8 µM; further: nearly all actives have a fitted effect of over 35% in size
# Outline: as §2
# [8] = A CellTox Green Cytotoxicity Assay to monitor cytotoxicity in HepG2 cells - 32 hour (AID 1224883); conditions: CellTox Green fluorescence; series mostly up to 76.8 µM; further: nearly all actives have a fitted effect of over 50% in size
# Outline: as §2
# [9] = A CellTox Green Cytotoxicity Assay to monitor cytotoxicity in HEK293 cells - 8 hour (AID 1224884); conditions: CellTox Green fluorescence; series mostly up to 76.8 µM; further: nearly all actives have a fitted effect of over 35% in size
# Outline: as §1
# [10] = qHTS RealTime-Glo MT Cell Viability Assay in HepG2 cells - 16 hour (AID 1224885); conditions: RealTime-Glo luminescence; series mostly up to 76.8 µM; further: nearly all actives have a fitted effect of over 50% in size
# Outline: as §3
# [11] = qHTS RealTime-Glo MT Cell Viability Assay in HEK293 cells - 24 hour (AID 1224886); conditions: RealTime-Glo luminescence; series mostly up to 76.8 µM; further: nearly all actives have a fitted effect of over 50% in size; further: potency means the concentration at half of the fitted maximal effect; on activity change, negative = cytotoxicity: top concentration of the series differs between compounds
# Outline: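 Viability tracked continuously by luminescence as live cells reduce a prosubstrate for NanoLuc; HEK293 cells preincubated 5 h, compound-treated at 37 C, and read at 0, 8, 16, 24, 32 and 40 h.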
# [12] = qHTS RealTime-Glo MT Cell Viability Assay in HepG2 cells - 0 hour (AID 1224889); conditions: RealTime-Glo luminescence; series mostly up to 76.8 µM; further: nearly all actives have a fitted effect of over 50% in size
# Outline: as §3
# [13] = A CellTox Green Cytotoxicity Assay to monitor cytotoxicity in HepG2 cells - 8 hour (AID 1224890); conditions: CellTox Green fluorescence; series mostly up to 76.8 µM; further: nearly all actives have a fitted effect of over 45% in size
# Outline: as §2
# [14] = qHTS assay to identify small molecule antagonists of the estrogen receptor alpha (ER-alpha) signaling pathway using the BG1 cell line in the presence of 0.1 nM 17-beta-estradiol - cell viability counter screen (AID 1259241); conditions: VM7Luc4E2 (BG1) viability, CellTiter-Fluor protease, 22 h, 0.1 nM estradiol agonist added; series mostly up to 92.4 µM; further: nearly all actives have a fitted effect of over 40% in size
# Outline: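 VM7Luc4E2 cells (endogenous ER-alpha, 4×ERE-luciferase), hormone-starved 5 days in charcoal-stripped FBS, were treated with compounds plus 0.1 nM 17beta-estradiol for 22 hr at 37C; viability read in same wells as CellTiter-Fluor live-cell protease fluorescence.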
# [15] = qHTS assay to identify small molecule antagonists of the androgen receptor (AR) signaling pathway using the MDA cell line in the presence of 0.5 nM R1881 - cell viability counter screen (AID 1259242); conditions: MDA-kb2 viability, CellTiter-Fluor protease fluorescence, 16 h; series mostly up to 92.4 µM; further: nearly all actives have a fitted effect of over 45% in size
# Outline: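 Live-cell protease fluorescence, CellTiter-Fluor, 30 min at 37C. Cells: MDA-kb2, 3,000/well, preincubated 5 hr. Compounds plus 0.5 nM R1881 final, 16 hr, 37C, 0% CO2.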
# [16] = target: Estrogen receptor (Homo sapiens) (UniProt P03372); experiment: qHTS assay to identify small molecule antagonists of the estrogen receptor alpha (ER-alpha) signaling pathway using the BG1 cell line in the presence of 0.1 nM 17-beta-estradiol (AID 1259244); conditions: VM7Luc4E2 (BG1) ERE-luciferase, antagonist mode, 0.1 nM E2, 22 h; series mostly up to 92.4 µM; further: nearly all actives have a fitted effect of over 50% in size; further: potency means the concentration at half of the fitted maximal effect
# Sequence of Estrogen receptor (Homo sapiens) (P03372 whole entry, looked up): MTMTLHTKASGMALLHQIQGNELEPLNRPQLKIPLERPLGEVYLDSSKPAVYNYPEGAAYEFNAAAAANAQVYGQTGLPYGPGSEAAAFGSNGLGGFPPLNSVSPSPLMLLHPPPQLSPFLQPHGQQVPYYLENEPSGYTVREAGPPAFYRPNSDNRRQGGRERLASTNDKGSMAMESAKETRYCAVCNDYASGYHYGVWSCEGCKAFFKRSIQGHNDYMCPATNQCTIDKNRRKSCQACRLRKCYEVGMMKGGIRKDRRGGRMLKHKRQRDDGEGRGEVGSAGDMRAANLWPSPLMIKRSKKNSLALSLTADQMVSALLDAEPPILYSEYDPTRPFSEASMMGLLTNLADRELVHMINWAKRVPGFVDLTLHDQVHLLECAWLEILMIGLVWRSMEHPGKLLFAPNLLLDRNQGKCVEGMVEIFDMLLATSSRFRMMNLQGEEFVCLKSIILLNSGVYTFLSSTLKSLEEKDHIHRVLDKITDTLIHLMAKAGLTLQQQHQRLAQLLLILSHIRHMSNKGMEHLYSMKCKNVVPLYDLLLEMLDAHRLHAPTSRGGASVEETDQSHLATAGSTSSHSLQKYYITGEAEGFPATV
# Outline: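 Luminescence after ONE-Glo (30 min, room temperature) measured ERE-luciferase activity in VM7Luc4E2 cells treated 22 h with compound and 0.1 nM final 17beta-estradiol as stimulator.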
# [17] = A CellTox Green Cytotoxicity Assay to monitor cytotoxicity in HEK293 cells - 16 hour (AID 1224888); conditions: CellTox Green fluorescence; series mostly up to 76.8 µM; further: nearly all actives have a fitted effect of over 35% in size
# Outline: as §1
# [18] = target: Androgen receptor (Homo sapiens) (UniProt P10275); experiment: qHTS assay to identify small molecule antagonists of the androgen receptor (AR) signaling pathway using the MDA cell line in the presence of 0.5 nM R1881 (AID 1259243); conditions: MDA-kb2 MMTV-luciferase, R1881 0.5 nM, 16 h; series mostly up to 92.4 µM; further: nearly all actives have a fitted effect of over 50% in size
# Sequence of Androgen receptor (Homo sapiens) (P10275 whole entry, looked up): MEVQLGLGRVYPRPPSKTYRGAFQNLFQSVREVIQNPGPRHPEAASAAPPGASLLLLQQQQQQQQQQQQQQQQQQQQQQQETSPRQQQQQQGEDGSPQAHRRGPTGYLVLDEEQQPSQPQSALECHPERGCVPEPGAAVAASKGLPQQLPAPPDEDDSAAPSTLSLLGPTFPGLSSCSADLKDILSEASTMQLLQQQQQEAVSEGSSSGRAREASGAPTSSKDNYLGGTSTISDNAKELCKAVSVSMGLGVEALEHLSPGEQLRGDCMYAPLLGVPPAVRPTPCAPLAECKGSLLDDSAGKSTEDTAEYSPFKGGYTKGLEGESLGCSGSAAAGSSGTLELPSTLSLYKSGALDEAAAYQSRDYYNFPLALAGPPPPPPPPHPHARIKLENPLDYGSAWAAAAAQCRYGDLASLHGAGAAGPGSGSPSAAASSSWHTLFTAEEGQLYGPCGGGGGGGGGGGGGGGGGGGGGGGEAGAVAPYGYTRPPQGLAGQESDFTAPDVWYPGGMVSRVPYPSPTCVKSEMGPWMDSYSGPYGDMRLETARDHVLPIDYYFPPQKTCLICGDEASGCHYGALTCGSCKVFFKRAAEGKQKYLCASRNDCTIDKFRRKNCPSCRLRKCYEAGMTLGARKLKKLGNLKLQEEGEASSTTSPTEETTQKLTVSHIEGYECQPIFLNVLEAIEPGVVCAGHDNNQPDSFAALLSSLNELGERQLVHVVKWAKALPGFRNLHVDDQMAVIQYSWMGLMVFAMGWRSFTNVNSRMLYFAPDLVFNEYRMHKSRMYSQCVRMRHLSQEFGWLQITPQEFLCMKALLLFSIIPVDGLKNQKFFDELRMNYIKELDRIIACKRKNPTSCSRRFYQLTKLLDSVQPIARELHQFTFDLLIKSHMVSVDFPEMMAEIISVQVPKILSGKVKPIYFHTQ
# Outline: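 MDA-kb2, MMTV-luc (AR/GR elements); 3,000 cells/well; cpd + 0.5 nM R1881 final; 16 hr 37C, 0% CO2; ONE-Glo 30 min RT; luminescence.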
# [19] = qHTS RealTime-Glo MT Cell Viability Assay in HEK293 cells - 0 hour (AID 1224880); conditions: RealTime-Glo luminescence; series mostly up to 76.8 µM
# Outline: (§4)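 Luminescence readout at each listed time point; HEK293, 600 cells/well, RealTime-Glo MT reagent added with cells; compounds pinned (23 nL in DMSO) after 5 h at 37 C; continuous culture at 37 C.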
# [20] = qHTS RealTime-Glo MT Cell Viability Assay in HEK293 cells - 8 hour (AID 1224887); conditions: RealTime-Glo luminescence; series mostly up to 76.8 µM; further: nearly all actives have a fitted effect of over 50% in size; further: potency means the concentration at half of the fitted maximal effect; on activity change, negative = cytotoxicity: top concentration of the series differs between compounds
# Outline: as §4
compound,measurement,setting,value
c1ccc2occc2c1,Potency,[1],inactive
same,Potency,[2],inactive
same,Potency,[3],inactive
same,Potency,[4],inactive
same,Potency,[5],inactive
same,Potency,[6],inactive
same,Potency,[7],inactive
same,Potency,[8],inactive
same,Potency,[9],inactive
same,Potency,[10],inactive
same,Potency,[11],inactive
same,Potency,[12],inactive
same,Potency,[13],inactive
same,Potency,[14],inactive
same,Potency,[15],inactive
same,Potency,[16],68.6 µM (active)
Cc1ccc(N=Nc2c(O)ccc3ccccc23)c(C)c1,Potency,[1],inactive
same,Potency,[2],inactive
same,Potency,[3],inactive
same,Potency,[4],inactive
same,Potency,[5],inactive
same,Potency,[6],inactive
same,Potency,[7],inactive
same,Potency,[8],inactive
same,Potency,[9],inactive
same,Potency,[10],inactive
same,Potency,[11],inactive
same,Potency,[17],inactive
same,Potency,[12],inactive
same,Potency,[13],inactive
same,Potency,[18],inactive
same,Potency,[16],inactive
N#CCCOCCC#N,Potency,[1],inactive
same,Potency,[2],inactive
same,Potency,[4],inactive
same,Potency,[5],inactive
same,Potency,[19],inactive
same,Potency,[6],inactive
same,Potency,[7],inactive
same,Potency,[8],inactive
same,Potency,[9],inactive
same,Potency,[10],inactive
same,Potency,[11],inactive
same,Potency,[20],inactive
same,Potency,[17],inactive
same,Potency,[12],inactive
same,Potency,[13],inactive
same,Potency,[14],inactive
same,Potency,[15],inactive
same,Potency,[18],inactive
CCc1c(C)cc(N)c(CC)c1N,Potency,[1],inactive
same,Potency,[2],inactive
same,Potency,[3],inactive
same,Potency,[4],inactive
same,Potency,[19],inactive
same,Potency,[6],inactive
same,Potency,[7],inactive
same,Potency,[8],inactive
same,Potency,[9],inactive
same,Potency,[10],inactive
same,Potency,[11],inactive
same,Potency,[20],inactive
same,Potency,[17],inactive
same,Potency,[12],inactive
same,Potency,[13],inactive
same,Potency,[14],inactive
same,Potency,[15],inactive
same,Potency,[18],inactive
same,Potency,[16],inactive
CCN(CC)c1ccc(N=Nc2ccccc2)cc1,Potency,[1],inactive
same,Potency,[2],inactive
same,Potency,[3],inactive
same,Potency,[4],inactive
same,Potency,[5],inactive
same,Potency,[6],inactive
same,Potency,[7],inactive
same,Potency,[8],inactive
same,Potency,[9],inactive
same,Potency,[10],inactive
same,Potency,[11],49 µM (active)
same,Potency,[20],43.6 µM (active)
same,Potency,[12],inactive
same,Potency,[13],inactive
same,Potency,[18],inactive
same,Potency,[16],inactive
Clc1ccc2c(Cl)ccnc2c1,Potency,[1],inactive
same,Potency,[2],inactive
same,Potency,[3],inactive
same,Potency,[4],inactive
same,Potency,[5],inactive
same,Potency,[6],inactive
same,Potency,[7],inactive
same,Potency,[8],inactive
same,Potency,[9],inactive
same,Potency,[10],inactive
same,Potency,[11],inactive
same,Potency,[17],inactive
same,Potency,[12],inactive
same,Potency,[13],inactive
same,Potency,[14],inactive
same,Potency,[15],inactive
same,Potency,[18],inactive
same,Potency,[16],inactive
CC(C=O)c1ccccc1 (centres undefined),Potency,[1],inactive
same,Potency,[2],inactive
same,Potency,[3],inactive
same,Potency,[4],inactive
same,Potency,[6],inactive
same,Potency,[7],inactive
same,Potency,[8],inactive
same,Potency,[9],inactive
same,Potency,[10],inactive
same,Potency,[11],inactive
same,Potency,[17],inactive
same,Potency,[13],inactive
same,Potency,[18],inactive
same,Potency,[16],inactive
CCCC(C)C=O (centres undefined),Potency,[1],inactive
same,Potency,[2],inactive
same,Potency,[4],inactive
same,Potency,[5],inactive
same,Potency,[19],inactive
same,Potency,[6],inactive
same,Potency,[7],inactive
same,Potency,[8],inactive
same,Potency,[9],inactive
same,Potency,[10],inactive
same,Potency,[11],inactive
same,Potency,[17],inactive
same,Potency,[13],inactive
same,Potency,[14],inactive
same,Potency,[15],inactive
same,Potency,[16],inactive
ClC(c1ccccc1)(c1ccccc1)c1ccccc1,Potency,[1],inactive
same,Potency,[2],inactive
same,Potency,[3],inactive
same,Potency,[4],inactive
same,Potency,[6],inactive
same,Potency,[7],inactive
same,Potency,[8],inactive
same,Potency,[9],inactive
same,Potency,[10],inactive
same,Potency,[11],inactive
same,Potency,[20],inactive
same,Potency,[17],inactive
same,Potency,[12],inactive
same,Potency,[13],inactive
same,Potency,[15],inactive
Brc1cc(Br)cc(Br)c1,Potency,[1],inactive
same,Potency,[2],inactive
same,Potency,[4],inactive
same,Potency,[5],inactive
same,Potency,[19],inactive
same,Potency,[6],inactive
same,Potency,[7],inactive
same,Potency,[8],inactive
same,Potency,[9],inactive
same,Potency,[10],inactive
same,Potency,[11],inactive
same,Potency,[20],inactive
same,Potency,[17],inactive
same,Potency,[12],inactive
same,Potency,[13],inactive
same,Potency,[14],inactive
same,Potency,[15],inactive
same,Potency,[18],inactive
same,Potency,[16],inactive
COc1cc(OC)nc(NC(=O)NS(=O)(=O)Nc2ccccc2C(=O)N(C)C)n1,Potency,[1],inactive
same,Potency,[2],inactive
same,Potency,[4],inactive
same,Potency,[5],inactive
same,Potency,[19],inactive
same,Potency,[6],inactive
same,Potency,[7],inactive
same,Potency,[8],inactive
same,Potency,[9],inactive
same,Potency,[10],inactive
same,Potency,[11],inactive
same,Potency,[20],inactive
same,Potency,[12],inactive
same,Potency,[13],inactive
same,Potency,[14],inactive
same,Potency,[15],inactive
same,Potency,[16],inactive
C=CC(=O)OCC(Br)CBr (centres undefined),Potency,[1],inactive
same,Potency,[2],inactive
same,Potency,[3],inactive
same,Potency,[4],inactive
same,Potency,[5],inactive
same,Potency,[6],inactive
same,Potency,[7],inactive
same,Potency,[8],inactive
same,Potency,[9],inactive
same,Potency,[10],inactive
same,Potency,[20],inactive
same,Potency,[17],inactive
same,Potency,[12],inactive
same,Potency,[13],inactive
same,Potency,[15],inactive
same,Potency,[18],inactive
same,Potency,[16],inactive
CCCCNc1ccc(NCCCC)c2c1C(=O)c1ccccc1C2=O,activity change,[1],"0.143% [at 15.8 µM, stronger effect = higher value]"
same,cytotoxicity increase,[2],-0.637% [at 15.8 µM]
same,"activity change, negative = cytotoxic",[3],-3.72% [at 15.8 µM]
same,cytotoxicity,[4],-4.17% [at 15.8 µM]
same,cytotoxicity increase,[6],-0.0716% [at 15.8 µM]
same,cytotoxicity,[7],3.56% [at 15.8 µM]
same,cytotoxicity increase,[8],-3.73% [at 15.8 µM]
same,cytotoxicity increase,[9],1.22% [at 15.8 µM]
same,"activity change, negative = cytotoxic",[10],0.554% [at 15.8 µM]
same,"activity change, negative = cytotoxicity",[11],-0.0547% [at 15.8 µM]
same,"activity change, negative = cytotoxicity",[20],3.79% [at 15.8 µM]
same,activity change,[17],"0.839% [at 15.8 µM, stronger effect = higher value]"
same,"activity change, negative = cytotoxicity",[12],1.94% [at 15.8 µM]
same,cytotoxicity increase,[13],-2.69% [at 15.8 µM]
same,"activity change, negative = cytotoxicity",[14],-14.1% [at 19 µM]
same,"viability change, negative = cytotoxic",[15],-9.45% [at 19 µM]
same,"activity, negative = inhibition",[18],-3.08% [at 19 µM]
same,"activity change, negative = inhibition",[16],2.76% [at 19 µM]
